Screening data as filed in PubChem.
Only some compounds are listed: those with a hit (about 10% of all), similar ones and a draw of the others.
SW480 rerep – A quantitative high throughput screen for small molecules that induce DNA re-replication in SW480 colon adenocarcinoma cells; SW480 DNA re-replication, Hoechst DNA content imaging, 48 h; Potency, µM (doses to about 46.1 µM), for inactives: at the highest dose re-replication activation, actives largely listed as activators; actives 1.8% (n = 340,000); AID 624297, 2012; note: % of control where 0% means no effect; nearly all actives have a fitted effect of over 55% in size
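Quantitative HTS format with DMSO vehicle controls; 48 hr drug incubation at 37 C, then 40 min Hoechst staining and scanning imager measurement at 405 nm excitation.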
MCF10A rereplic – A quantitative high throughput screen for small molecules that induce DNA re-replication in MCF 10a normal breast cells; Potency, µM (top dose mostly 46.1 µM), without a hit: at the highest dose activity, positive = re-replication, actives largely listed as activators; MCF 10A DNA re-replication, Hoechst nuclear intensity, 48 h; actives 2.9% (n = 350,000); note: % of control where 0% means no effect; nearly all actives have a fitted effect of over 50% in size
Gal4-VP16 FLuc – VP16 counterscreen qHTS for inhibitors of ROR gamma transcriptional activity; Drosophila S2 Gal4-VP16 UAS-luciferase, luminescence, 20 h; actives 3.5% (n = 310,000); Potency, µM (doses to about 53.6 µM), for inactives: at the highest dose activity, negative = inhibition, most hits filed as inhibitors; AID 2546, 2010;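 note: Gal4-VP16 expression switched on by copper sulfate through the metallothionein promoter; % is set by controls: 0 for no effect and ±100 for the full control effect; nearly all actives have a fitted effect of over 50% in size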
RORgamma inh – qHTS for inhibitors of ROR gamma transcriptional activity. Nuclear receptor ROR-gamma (Mus musculus), P51450. Drosophila S2 Gal4-RORgamma UAS-luciferase reporter, 20 h. Potency, µM (series often up to 53.6 µM), without a hit: top-dose activity change, negative = inhibition, most hits filed as inhibitors. actives 5.4% (n = 310,000); note: % is set by controls: 0 for no effect and ±100 for the full control effect; nearly all actives have a fitted effect of over 60% in size
Target sequence (P51450 whole entry, looked up, the tested form may be a part): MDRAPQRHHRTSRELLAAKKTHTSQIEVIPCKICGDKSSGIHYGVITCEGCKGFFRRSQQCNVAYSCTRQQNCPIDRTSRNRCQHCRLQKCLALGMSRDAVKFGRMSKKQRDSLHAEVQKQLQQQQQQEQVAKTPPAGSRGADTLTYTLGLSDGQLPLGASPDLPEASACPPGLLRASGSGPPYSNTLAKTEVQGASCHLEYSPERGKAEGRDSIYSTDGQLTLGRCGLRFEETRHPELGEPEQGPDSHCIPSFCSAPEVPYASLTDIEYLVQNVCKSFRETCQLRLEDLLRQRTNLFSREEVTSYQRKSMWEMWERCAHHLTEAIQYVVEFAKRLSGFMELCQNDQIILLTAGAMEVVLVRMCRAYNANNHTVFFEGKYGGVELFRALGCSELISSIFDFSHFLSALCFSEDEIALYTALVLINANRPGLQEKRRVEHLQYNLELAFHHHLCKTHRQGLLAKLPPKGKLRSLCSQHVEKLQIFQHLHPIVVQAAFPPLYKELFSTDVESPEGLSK
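In this cell-based reporter format, copper sulfate (700 uM final) drives Gal4–ROR gamma fusion expression from a metallothionein promoter in Drosophila Schneider cells; compounds preincubated 1 hr, reporter read after 20 hr at ambient temperature.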
ELG1 DNA repair – qHTS screen for small molecules that inhibit ELG1-dependent DNA repair in human embryonic kidney (HEK293T) cells expressing luciferase-tagged ELG1; Potency, µM (titrated, usually from 46.1 µM), for the others: at the highest dose activity change, negative = inhibition, usual class: inhibitors; actives 2.3% (n = 330,000); AID 504467, 2011; HEK293T ELG1-luciferase reporter, luminescence, 16 h; DNA damage induced by 5-fluorouridine; note: % is set by controls: 0 for no effect and ±100 for the full control effect; nearly all actives have a fitted effect of over 55% in size
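5-Fluorouridine DNA damage + compound/DMSO, 2,000 cells/well, 16 h, 37 °C/5% CO2. ONE-Glo, 30 min RT, luminescence. Readout = decrease in reporter signal.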
An asterisk follows results filed as active; u = inconclusive; x = no result given; [ ] = remark or other dose. Calls come from the whole dose curve; as a rule, active = well fitted curve in the direction sought with a large enough effect; inconclusive = small, poorly fitted or top-dose-only effect, or another doubt; inactive = no such curve, though single readings can be large; an effect the other way counts as inactive or inconclusive. Potency is the fitted concentration of half-maximal effect.

SMILES	SW480 rerep	MCF10A rereplic	Gal4-VP16 FLuc	RORgamma inh	ELG1 DNA repair
O=C1CN(C(=O)c2ccc(Br)o2)C(c2ccccc2)c2cc(F)ccc2N1 (stereo not given)	-4%	0%	2%	9%	18µM*
Cc1ccc2c(Cl)cc(Cl)c(OCC(=O)NC3CCS(=O)(=O)C3)c2n1 (stereo not given)	16%	5%	11µM*	8.9µM*	u
CCOc1ccc(S(=O)(=O)N2CCC(C(=O)NCc3ccccc3CN3CCCC3)CC2)cc1	u	23%	x	x	5%
CS(=O)(=O)N1CCN(c2ccccc2NC(=S)NC(=O)c2cccs2)CC1	10%	4%	-19%	11µM*	u
O=C(NNC(=O)c1ccccc1O)c1ccc(Cl)cc1	u	9%	u	8.9µM*	u
Cc1ccsc1/C=C/c1ccc2cccc(O)c2n1	u	u	u	4.5µM*	u
CC(=O)CC1OC(=O)C(Br)=C1NCc1ccccc1 (stereo not given)	u	2.6µM*	20µM*	u	u
COc1ccc(CCNC(=S)Nc2ccc(OC)cc2)cc1	-2%	6%	10µM*	3.5µM*	4%
O=C(C[n+]1ccc(C(=O)c2ccccc2)cc1)Nc1ccccc1OC(F)F	-3%	-12%	x	x	-1%
CCOC(=O)N1CCN(C(=O)C2CCN(S(=O)(=O)c3cc(OC)ccc3OC)CC2)CC1	-17%	8%	-9%	12%	12%
Cc1nc2cc(N3CCN(C)CC3)c(NC(=O)Cc3ccccc3)cc2c(=O)n1Cc1ccccc1	-10%	8%	u	7.1µM*	u
Nc1c(Cl)cc2c(c1Oc1ccccc1)C(=O)c1ccccc1C2=O	u	13µM*	-3%	-33%	u
CCOc1ccc(CCNS(=O)(=O)c2ccc3c(c2)oc(=O)n3C)cc1OCC	-6%	-7%	-3%	-11%	20%
CC(C)(C)c1ccc(/C=N/NC(=O)c2ccccn2)cc1	-5%	-1%	-24%	10µM*	u
CC1CCN(C2=C(NS(=O)(=O)c3ccc(Cl)cc3)C(=O)c3ccccc3C2=O)CC1	-1%	4%	u	11µM*	u
O=S(=O)(NCc1ccccn1)C(F)(F)F	3%	11%	u	1.4µM*	20%
COc1ccc(CN2CCC(N3CC(C)OC(C)C3)CC2)c(OC)c1 (stereo not given)	u	-8%	-4%	-12%	14%
COc1cc(-c2nnn(Cc3ccccc3C)n2)cc(OC)c1OC	3%	-8%	-1%	6%	23µM*
COc1ccc(NC(C)C(=O)N/N=C/c2ccc([N+](=O)[O-])s2)cc1 (stereo not given)	u	11%	u	u	18µM*
CCN(CCCNC(=O)C1CCN(S(=O)(=O)CC)CC1)c1cccc(C)c1	-4%	-5%	-7%	17%	20%
O=C(CN1C(=O)C2C3C=CC(C3)C2C1=O)Nc1nncs1 (stereo not given)	-12%	15%	-10%	-12%	-2%
C(=C\c1ccco1)/c1ccc2ccccc2n1	-24%	18µM*	4%	12%	u
CCCNC(=O)c1ccccc1NC(=O)COc1cccc2c1OC(C)(C)C2	10%	u	x	x	15µM*
CCOC(=O)c1c(NC(=O)N/N=C/c2ccccc2OCC)sc(C(C)=O)c1C	4%	u	-2%	29%	-8%
O=C(CCS(=O)(=O)c1cccs1)Nc1ccc(C(=O)NCc2cccs2)cc1	0%	-22%	u	26%	16µM*
SMILES	SW480 rerep	MCF10A rereplic	Gal4-VP16 FLuc	RORgamma inh	ELG1 DNA repair
CC(=O)c1c(C)[nH]c(C(=O)CN2CCN(S(=O)(=O)c3ccccc3F)CC2)c1C	-1%	11%	x	x	12µM*
CC(C)=C1C2CCC1C1C(=O)N(NC(=O)COc3ccc(C(C)(C)C)cc3)C(=O)C21 (stereo not given)	0%	u	u	-44%	-19%
O=C(Nc1c(C(=O)c2ccccc2)oc2ccccc12)c1cc(-c2ccccc2O)n[nH]1	u	u	u	u	-22%
COc1cc2c(cc1OC)C(c1cccc(Cl)c1)CC(=O)N2 (stereo not given)	-6%[9.22 µM]	0%	-9%	2%	0%
CCCC1S/C(=N/N=C/c2cccs2)NC1=O (stereo not given)	0%	2%	0.4µM*	0.22µM*	20%
O=C(C1=C[C@H](c2ccc(Br)cc2)C[C@H](OCCCCO)O1)N1CCN(Cc2ccc3c(c2)OCO3)CC1	-18%	18µM*	u	-87%	u
OCc1ccc2c(c1)c(-c1ccc3c(c1)OCCO3)c(-c1ccccc1)n2-c1ccccc1	5%	u	x	x	16µM*
Cc1ccc(/C(O)=C2/C(=O)C(=O)N(c3ccccn3)C2c2cccc([N+](=O)[O-])c2)cc1 (stereo not given)	-17%	u	-1%	u	1%
COc1cccc(CN(C)S(=O)(=O)c2ccccc2Br)c1	9%	6%	x	x	2%
COc1ccccc1NC(=O)c1ccccc1NC(=O)c1ccccn1	-2%	u	x	x	-15%
CCn1ncc(C2=NOC(C(=O)NCc3ccc(Cl)cc3)C2)c1C (stereo not given)	3.7µM*	u	-13%	-1%	20%
Cc1ccc(NC(=O)N(O)C2CCCCC2C#N)cc1 (stereo not given)	-3%	-1%	x	x	x
COc1cccc(N=Nc2ccc3ccccc3c2O)c1	-6%	7%	u	8.9µM*	u
CCN(CC)C(=O)c1sc(NC(=O)Cc2ccccc2)c(C#N)c1C	2%	13%	2%	6.3µM*	u
CCOC(=O)C1=C(C(=O)OCC)N(Cc2ccccc2)CCC1=O	5%	-4%	x	x	x
CN(C)c1ccc(/C=C/c2ccc3c4ccccc4ccc3[n+]2-c2ccccc2)cc1	1%	u	u	1.4µM*	1.5µM*
Cc1cccc(NC(=S)NC(=O)CCc2ccccc2)c1	-5%	u	u	10µM*	19%
O=C(c1cccn2c(=O)c3ccc(Cl)cc3nc12)N1CCN(Cc2ccc3c(c2)OCO3)CC1	16µM*	16µM*	-8%	-4%	-5%
O=C(Nc1cccc(O)c1)c1cc(-c2ccco2)on1	7%	11%	u	13µM*	u
CCOC(=O)c1c(NC(=S)N2CCCCC2)sc2c1CCN(C(=O)OCC)C2	-44%	21µM*	0%	-40%	u
COc1ccc(CNC(=O)CN2C(=O)NC(c3ccccc3)(c3ccccc3)C2=O)cc1	-1%	-2%	x	x	-16%
